# Test results: PubChem BioAssay (Tox21)
# Records with an inconclusive call do not appear. Entries that show only a call come without a potency. Values without a mark were called inactive. The source made the active and inactive calls. Calls come from the whole dose curve; as a rule, active = well fitted curve in the direction sought with a large enough effect in the repeat runs; inconclusive = weak or mixed curves; inactive = no such curve, though single readings can be large; an effect the other way counts as inactive or inconclusive.
# System: not listed separately
# Assay: qHTS assay to identify small molecule antagonists of the estrogen receptor alpha (ER-alpha) signaling pathway using the BG1 cell line in the presence of 0.1 nM 17-beta-estradiol - cell viability counter screen (AID 1259241); note: nearly all actives have a fitted effect of over 40% in size
# Details: VM7Luc4E2 (BG1) viability, CellTiter-Fluor protease, 22 h, 0.1 nM estradiol agonist added; series mostly up to 92.4 µM; activity change, negative = cytotoxicity: at the top concentration
# How it was run: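 Following 5 days in phenol red-free medium with charcoal-stripped serum, VM7Luc4E2 cells received test compounds alongside 0.1 nM 17beta-estradiol (final) at 37C for 22 hr. Live cells were then quantified via protease-substrate fluorescence.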
row,SMILES,Potency
1,COC(=O)c1ccccc1N,inactive
2,CCCN(CCC)N=O,inactive
3,CN(N=O)c1ccccc1,inactive
4,CC(C)OC(=O)Nc1cccc(Cl)c1,inactive
5,CCCCOC(=O)c1ccccc1C(=O)OCCCC,inactive
6,CCCCN(CCCC)SN(C)C(=O)Oc1cccc2c1OC(C)(C)C2,inactive
7,CC(C)(C)C(O)(CCc1ccc(Cl)cc1)Cn1cncn1 (centres undefined),inactive
8,CC(C)C#N,inactive
9,Cc1cc(Cl)ccc1O,inactive
10,O=S(=O)(c1ccc(O)cc1)c1ccc(O)cc1,inactive
11,Cc1ccc([N+](=O)[O-])cc1C,inactive
12,C1CN2CCN1CC2,inactive
13,CCc1cccc(C)c1N(C(=O)CCl)C(C)COC (centres undefined),inactive
14,c1ccc2c(c1)Oc1ccccc1O2,inactive
15,CC(=O)C=C(C)C,inactive
16,C#CC(C)(C)NC(=O)c1cc(Cl)cc(Cl)c1,inactive
17,CCC12COCN1COC2,inactive
18,CC(C)NC(=O)N1CC(=O)N(c2cc(Cl)cc(Cl)c2)C1=O,inactive
19,CCOP(=S)(OCC)SCCSCC,inactive
20,[O-][Cl+2]([O-])O,inactive

# System: not listed separately
# Assay: qHTS assay to identify small molecule antagonists of the androgen receptor (AR) signaling pathway using the MDA cell line in the presence of 0.5 nM R1881 - cell viability counter screen (AID 1259242); note: nearly all actives have a fitted effect of over 45% in size
# Details: MDA-kb2 viability, CellTiter-Fluor protease fluorescence, 16 h; series mostly up to 92.4 µM; viability change, negative = cytotoxic: at the top concentration
# How it was run: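 Human breast carcinoma MDA-kb2 cells, cultured without CO2, receive compounds alongside 0.5 nM (final) R1881 agonist. After 16 hr at 37C, viability is taken as live-cell protease signal.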
SMILES,outcome,"viability change, negative = cytotoxic [%]"
c1ccc(OP(Oc2ccccc2)Oc2ccccc2)cc1,inactive,
COC(=O)c1ccccc1N,inactive,
CCOP(=S)(OCC)Oc1cnc2ccccc2n1,inactive,
CCCN(CCC)N=O,inactive,
CN(N=O)c1ccccc1,inactive,
CC(C)OC(=O)Nc1cccc(Cl)c1,inactive,
CCCCOC(=O)c1ccccc1C(=O)OCCCC,inactive,
CCCCN(CCCC)SN(C)C(=O)Oc1cccc2c1OC(C)(C)C2,inactive,
CC(NC(C)(C)C)C(=O)c1cccc(Cl)c1 (centres undefined),inactive,
CC(C)(C)C(O)(CCc1ccc(Cl)cc1)Cn1cncn1 (centres undefined),inactive,
CC(C)C#N,inactive,
Cc1cc(Cl)ccc1O,inactive,
O=S(=O)(c1ccc(O)cc1)c1ccc(O)cc1,inactive,
Cc1ccc([N+](=O)[O-])cc1C,inactive,
C1CN2CCN1CC2,inactive,
CC(C)(Cl)Cl,inactive,
CC(C)(C)OOC(=O)c1ccccc1,inactive,
CCc1cccc(C)c1N(C(=O)CCl)C(C)COC (centres undefined),inactive,
c1ccc2c(c1)Oc1ccccc1O2,inactive,

SMILES,outcome,"viability change, negative = cytotoxic [%]"
O=[N+]([O-])c1ccc(Oc2ccc(Cl)cc2Cl)cc1,inactive,
CCC[N+](=O)[O-],,0.586
Nc1c(Cl)c(Cl)nc(C(=O)O)c1Cl,inactive,
CC(=O)C=C(C)C,inactive,
C#CC(C)(C)NC(=O)c1cc(Cl)cc(Cl)c1,inactive,
CN(C)CCO,inactive,
OC(O)C(Cl)(Cl)Cl,inactive,
CC1C=[C-]C=C1.[C-]#[O+].[C-]#[O+].[C-]#[O+].[Mn],inactive,
CCN(CC)c1ccccc1,inactive,
CCC(C)(CC)c1cc(NC(=O)c2c(OC)cccc2OC)on1,inactive,
CCC12COCN1COC2,inactive,
CC(C)NC(=O)N1CC(=O)N(c2cc(Cl)cc(Cl)c2)C1=O,inactive,
C1CC2OC2CC1C1CO1 (centres undefined),inactive,
CC(C#N)CCC#N (centres undefined),inactive,
Nc1ccccc1C(=O)O,inactive,
CCOP(=S)(OCC)SCCSCC,inactive,
[O-][Cl+2]([O-])O,inactive,
Clc1cccc(Cl)c1Cl,inactive,

# Target: Estrogen receptor (Homo sapiens) (UniProt P03372)
# Sequence (P03372 whole entry, looked up): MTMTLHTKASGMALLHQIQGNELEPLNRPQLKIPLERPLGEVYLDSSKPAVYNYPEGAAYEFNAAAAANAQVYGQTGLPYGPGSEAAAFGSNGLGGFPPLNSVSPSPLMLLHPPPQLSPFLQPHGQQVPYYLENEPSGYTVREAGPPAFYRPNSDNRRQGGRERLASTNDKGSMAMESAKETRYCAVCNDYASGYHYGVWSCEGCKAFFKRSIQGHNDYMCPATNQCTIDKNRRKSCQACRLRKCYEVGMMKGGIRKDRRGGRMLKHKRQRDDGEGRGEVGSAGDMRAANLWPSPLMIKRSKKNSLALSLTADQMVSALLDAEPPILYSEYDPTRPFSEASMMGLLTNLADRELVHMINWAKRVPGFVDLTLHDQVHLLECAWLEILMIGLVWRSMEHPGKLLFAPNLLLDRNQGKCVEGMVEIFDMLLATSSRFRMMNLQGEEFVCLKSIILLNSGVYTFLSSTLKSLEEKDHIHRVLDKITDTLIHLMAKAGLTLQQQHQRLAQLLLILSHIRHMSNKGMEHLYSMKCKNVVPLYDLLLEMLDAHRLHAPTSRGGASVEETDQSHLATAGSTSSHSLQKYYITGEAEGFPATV
# Assay: qHTS assay to identify small molecule antagonists of the estrogen receptor alpha (ER-alpha) signaling pathway using the BG1 cell line in the presence of 0.1 nM 17-beta-estradiol (AID 1259244); note: nearly all actives have a fitted effect of over 50% in size
# Details: VM7Luc4E2 (BG1) ERE-luciferase, antagonist mode, 0.1 nM E2, 22 h; series mostly up to 92.4 µM; activity change, negative = inhibition: at the top concentration
# How it was run: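 Seeding of stripped-serum-adapted VM7Luc4E2 cells, 24 h attachment, compound transfer, then 0.1 nM final 17beta-estradiol; after 22 h incubation, ONE-Glo reagent and luminescence reading.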
row,SMILES,Potency
1,c1ccc(OP(Oc2ccccc2)Oc2ccccc2)cc1,inactive
2,CCOP(=S)(OCC)Oc1cnc2ccccc2n1,inactive
